In the library only some 2.6% were active in any assay of this set; here they are far more common.
LT uptake inh = anthrax lethal toxin internalization inhibition; Cells, anthrax lethal toxin internalization, FRET ratio (460/530); 70,000 compounds, 0.67% hits; AID 912; Potency, µM (doses to about 40 µM), inactives show at the highest dose activity change, negative = inhibition, most hits filed as inhibitors; note: % is set by controls: 0 for no effect and ±100 for the full control effect; nearly all actives have a fitted effect of over 50% in size
AmpC nodet inh = AmpC beta-lactamase inhibition, detergent-free assay. 71,000 compounds, 1.8% hits. P00811. AmpC nitrocefin hydrolysis, absorbance 480 nm, no detergent. AID 585. Potency, µM (titrated, usually from 28.7 µM), inactives show top-dose activity change, negative = inhibition; note: % of control where 0% means no effect
Target sequence (P00811 whole entry, looked up): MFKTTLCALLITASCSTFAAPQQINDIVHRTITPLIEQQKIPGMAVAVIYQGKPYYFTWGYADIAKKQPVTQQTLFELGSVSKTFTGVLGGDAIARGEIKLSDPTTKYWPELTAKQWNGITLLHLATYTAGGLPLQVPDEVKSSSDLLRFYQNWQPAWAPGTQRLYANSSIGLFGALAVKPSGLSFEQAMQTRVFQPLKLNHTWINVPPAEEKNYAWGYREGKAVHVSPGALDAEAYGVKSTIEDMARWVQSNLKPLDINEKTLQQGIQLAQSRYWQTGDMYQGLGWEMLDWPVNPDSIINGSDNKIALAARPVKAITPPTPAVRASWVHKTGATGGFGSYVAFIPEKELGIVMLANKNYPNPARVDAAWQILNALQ
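Enzyme, pH 7.0 phosphate. Compound titrations were pre-incubated with AmpC for 15 min at room temperature before nitrocefin (stock 800 uM) addition; product formation was recorded at 480 nm every 20 s for 4 min.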
Prx2 Sm inh = blocks S. mansoni peroxiredoxin 2 enzymatic activity. S. mansoni Prx2 activity coupled to TGR/GSH (TGR is thioredoxin glutathione reductase), NADPH fluorescence loss, qHTS. 65,000 compounds, 0.07% hits. Potency, µM
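qHTS, coupled TGR/Prx2 format; 15 min compound preincubation at RT; reaction started with H2O2 (2.5 mM aliquot); kinetic NADPH fluorescence decrease, ex 365/em 450 nm.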
AmpC inh det = blocks E. coli AmpC beta-lactamase in presence of detergent. 71,000 compounds, 0.09% hits. Potency, µM (series often up to 28.7 µM), for inactives: top-dose activity change, negative = inhibition. purified AmpC, nitrocefin hydrolysis with detergent. P00811. AID 584; active = well fitted curve in the direction sought with a large enough effect; inconclusive = small, poorly fitted or top-dose-only effect; note: % is set by controls: 0 for no effect and ±100 for the full control effect
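E. coli AmpC (5.3 nM) in 20 mM phosphate pH 7.0 with 0.01% Triton X-100, preincubated 15 min RT with compound; nitrocefin (2 uL of 800 uM stock) hydrolysis followed by 480 nm absorbance every 20 s over 4 min.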
The depositor's hits bear a star; ! = not confirmed by another sample; [ ] = dose if it differs, or a comment. Unless noted, calls come from the whole dose curve. Potency is the fitted concentration of half-maximal effect.

`COc1cc(C(=O)OCC(=O)Nc2cc(C)on2)ccc1OCc1ccccc1Cl` gave LT uptake inh 2%, AmpC nodet inh 13µM*, Prx2 Sm inh >57 and AmpC inh det -2%.
For COc1ccccc1NC(=O)NCCN1C(=O)C2C3C=CC(C3)C2C1=O (configuration not stated) the results were LT uptake inh -1%, AmpC nodet inh 4µM*[single pt active], Prx2 Sm inh >57 and AmpC inh det 11%.
For COc1cccc(C2CC(c3c(Cl)cccc3Cl)n3nc(N)nc3N2)c1 (configuration not stated) the results were LT uptake inh 3%, AmpC nodet inh 4µM*[single pt active], Prx2 Sm inh >57 and AmpC inh det 13%.
COc1ccccc1-n1c(SCC(=O)NC(C)(C)C)nc(O)cc1=O was read as LT uptake inh inconclusive, AmpC nodet inh -4%, Prx2 Sm inh >57 and AmpC inh det -2%.
`CC(=O)C1=C(C)NC(SCC(=O)c2cc(Cl)ccc2Cl)=C(C#N)C1c1ccco1` (configuration not stated) gave LT uptake inh 10µM*, AmpC nodet inh inconclusive and AmpC inh det -3%.
C[C@H](C(=O)c1ccncc1)c1ccccn1 was read as LT uptake inh -12%[8 µM], AmpC nodet inh -9%[5.75 µM], Prx2 Sm inh >57 and AmpC inh det -1%[5.75 µM].
For O=c1cc(O)cc(/C=C\c2ccc(O)c(O)c2)o1 the results were LT uptake inh -1%, AmpC nodet inh 6.3µM*, Prx2 Sm inh >57 and AmpC inh det -3%.
For Cc1ccc(C(=O)Nc2ccc(N3CCOCC3)cc2)cc1 the results were LT uptake inh -3%, AmpC nodet inh 1% and AmpC inh det -1%.
NC(=O)c1c(NC(=O)CSc2nnc(-c3ccccc3)n2CC2CCCO2)sc2c1CCC2 (configuration not stated) was read as LT uptake inh -16%, AmpC nodet inh 77%, Prx2 Sm inh >57 and AmpC inh det 4%.
Screening Nc1ncnc2c1ncn2[C@@H]1O[C@@H](CO)[C@H](O)[C@@H]1O returned LT uptake inh inconclusive, AmpC nodet inh 0%, Prx2 Sm inh >57 and AmpC inh det -2%.
For C=CCn1c(SCn2nnc3ccccc3c2=O)nc2scc(-c3cccs3)c2c1=O the results were LT uptake inh 5%, AmpC nodet inh -9%, Prx2 Sm inh >57 and AmpC inh det -3%.
`O=C(O)C[C@H]1OCC=C2CN3CC[C@]45c6ccccc6N[C@@H]4[C@H]1[C@H]2C[C@H]35` gave LT uptake inh 1%[8 µM], AmpC nodet inh 4%[5.75 µM], Prx2 Sm inh >57 and AmpC inh det 0%[5.75 µM].
For c1ccc(B2OC[C@@H]3OB(c4ccccc4)O[C@H]([C@@H]4COB(c5ccccc5)O4)[C@@H]3O2)cc1 the results were LT uptake inh 5%[8 µM], AmpC nodet inh -44%[5.75 µM], Prx2 Sm inh >57 and AmpC inh det 1.6µM*.
CCOc1ccc(C2CC(c3cccc(OC)c3)Nc3nc(N)nn32)cc1 (configuration not stated) was read as LT uptake inh -5%, AmpC nodet inh 80%, Prx2 Sm inh >57 and AmpC inh det 10%.
Screening CCCc1cc(COC)c(C#N)c(=O)[nH]1 returned LT uptake inh 8%[8 µM], AmpC nodet inh -4%[5.75 µM], Prx2 Sm inh >57 and AmpC inh det -6%[5.75 µM].
For CCCn1c(-c2ccc(F)cc2)nc2c(N3CCCN(Cc4ccccc4)CC3)nc(C)nc21 the results were LT uptake inh 6.3µM*, AmpC nodet inh 98% and AmpC inh det 17%.
`CCOC(=O)N1CCC(Nc2c(OCC)c(=O)c2=O)CC1` gave LT uptake inh -7%, AmpC nodet inh 4µM*[single pt active], Prx2 Sm inh >57 and AmpC inh det 12%.
Screening Cc1ccc(S(=O)(=O)C2(C(=O)Nc3ccc4c(c3)OCO4)CC2)cc1 returned LT uptake inh -7%, AmpC nodet inh 4µM*[single pt active], Prx2 Sm inh >57 and AmpC inh det 22%.
Cc1csc2nc(CSc3nncn3-c3ccccc3)c(Br)n12 was read as LT uptake inh -11%, AmpC nodet inh 0%, Prx2 Sm inh >57 and AmpC inh det 11%.
For Cc1ccc(S(=O)(=O)C2(C(=O)Nc3ccc(F)cc3)CC2)cc1 the results were LT uptake inh -7%, AmpC nodet inh -7%, Prx2 Sm inh >57 and AmpC inh det 11%.
`O=c1[nH]c(SCc2ccccc2Cl)nc2c1cnn2-c1ccccc1` gave LT uptake inh inconclusive, AmpC nodet inh 7.9µM*, Prx2 Sm inh >57 and AmpC inh det 8%.
Screening CN1CCN(C2=C(Cl)C(=O)N(c3cccc(Cl)c3)C2=O)CC1 returned LT uptake inh 0%, AmpC nodet inh -13% and AmpC inh det 6%.
`CC1CCC(NC(=O)c2cc3c(=O)n(C)c4ccccc4c3n2C)CC1` (configuration not stated) gave LT uptake inh -18%, AmpC nodet inh 4µM*[single pt active], Prx2 Sm inh >57 and AmpC inh det 18%.
`O=C(NCc1ccccc1)c1c[nH]c2ccc(S(=O)(=O)Nc3ccc4c(c3)OCCO4)cc2c1=O` gave LT uptake inh -6%, AmpC nodet inh 10µM*, Prx2 Sm inh >57 and AmpC inh det -2%.
For N#CC1=C2SCN(Cc3ccco3)CN2C(=O)CC1c1c(F)cccc1Cl (configuration not stated) the results were LT uptake inh -11%, AmpC nodet inh 4µM*[single pt active], Prx2 Sm inh >57 and AmpC inh det 10%.
Screening CCCN(CCC)CCCNC(=O)c1cc2cc3ccc(OC)cc3nc2o1 returned LT uptake inh inconclusive, AmpC nodet inh 27%, Prx2 Sm inh >57 and AmpC inh det -1%.
For COC(=O)CC[C@@H](C)[C@H]1CC[C@H]2[C@H]3CC[C@H]4C[C@@H]5CC[C@@]4(C)C3(O5)[C@@H](Br)[C@@H](Br)[C@@]12C the results were LT uptake inh inconclusive, AmpC nodet inh -6%[5.75 µM], Prx2 Sm inh >57 and AmpC inh det 0%[5.75 µM].
CCCc1cc(C(=O)Nc2cc(Br)ccc2O)no1 was read as LT uptake inh inconclusive, AmpC nodet inh 16µM*[single pt active], Prx2 Sm inh >57 and AmpC inh det 6%.
`O=c1cc(-c2ccccc2)oc2cc(O)cc(O)c12` gave LT uptake inh -5%[3.58 µM], AmpC nodet inh -12%[12.8 µM], Prx2 Sm inh >57 and AmpC inh det -1%[12.8 µM].
For Nc1ccc(-c2ccc(N)c(O)c2)cc1O the results were LT uptake inh inconclusive, AmpC nodet inh 0.79µM* and AmpC inh det 12%.
Screening COc1ccc(C)cc1NC(=O)c1ccoc1C returned LT uptake inh 7%, AmpC nodet inh 2% and AmpC inh det 2%.
`Cn1c(Cn2c(=O)sc3ccccc32)nnc1SCC(=O)Nc1ccc(Cl)cc1` gave LT uptake inh 8%, AmpC nodet inh 4µM*[single pt active], Prx2 Sm inh >57 and AmpC inh det 11%.
CC1C(c2ccccc2)N(C)CCC12NC(=O)NC2=O (configuration not stated) was read as LT uptake inh 6%, AmpC nodet inh 7%, Prx2 Sm inh >57 and AmpC inh det -3%.

Screening data deposited in PubChem BioAssay by National Center for Advancing Translational Sciences (NCATS).
